Screening results from PubChem BioAssay.
Compounds with a hit are over-represented: about 7.9% of the library has one in this group of screens.
MCF10A rereplic: inducers of DNA re-replication in MCF 10A breast cells; MCF 10A DNA re-replication, Hoechst nuclear intensity, 48 h; Potency, µM (top dose mostly 46.1 µM), for inactives: top-dose activity, positive = re-replication, hits mostly activators; hit rate 2.9% among 350,000; AID 624296; note: % of control where 0% means no effect; nearly all actives have a fitted effect of over 50% in size
KB-3-1 tox: KB-3-1 parental cell cytotoxicity; KB-3-1 viability, CellTiter-Glo ATP luminescence, 72 h; Potency, µM (highest dose often 46.1 µM), actives largely listed as cytotoxic; hit rate 1.4% among 400,000; AID 1347075; note: % is set by controls: 0 for no effect and ±100 for the full control effect; nearly all actives have a fitted effect of over 60% in size
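KB-3-1 cells, DMEM (no phenol red) + 10% FBS; compound by pin transfer, 72 h, 37 °C. Readout: CellTiter-Glo luminescence after 10 min. Data normalized, curve-fitted.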
SW480 rerep: induces DNA re-replication in SW480 colon adenocarcinoma cells. hit rate 1.8% among 340,000. AID 624297. SW480 DNA re-replication, Hoechst DNA content imaging, 48 h. Potency, µM (top dose mostly 46.1 µM), for inactives: at the top dose re-replication activation, most hits filed as activators; note: % of control where 0% means no effect; nearly all actives have a fitted effect of over 55% in size
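Quantitative HTS format with DMSO vehicle controls; 48 hr drug incubation at 37 C, then 40 min Hoechst staining and scanning imager measurement at 405 nm excitation.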
HT1080NT lethal: kills 2HG-producing HT-1080-NT fibrosarcoma cells; Potency, µM (top dose mostly 46.1 µM), for inactives: at the highest dose activity, negative = less viability, actives largely listed as cytotoxic; hit rate 1.6% among 360,000; HT-1080-NT fibrosarcoma viability, CellTiter-Glo ATP luminescence, 48 h; AID 686970;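 note: NT is the 2HG producing partner of a matched IDH1 knockdown line; 0% = DMSO-treated cells and -100% = media-only wells without cells; nearly all actives have a fitted effect of over 55% in size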
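Viability of the 2HG-overproducing fibrosarcoma line after 48 hours of compound exposure at 37 degrees C was determined by luminescence with CellTiter-Glo, and concentration-effect curves were then fitted and categorized.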
KB-V1 cytotox: kills drug-selected multidrug resistant KB-V1 cells. KB-V1 MDR cells viability, CellTiter-Glo, 72 h. Potency, µM (series often up to 46.1 µM), most hits filed as cytotoxic. hit rate 3.4% among 400,000. AID 1347076; note: % is set by controls: 0 for no effect and ±100 for the full control effect; nearly all actives have a fitted effect of over 60% in size
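Potencies derive from concentration-effect curves fitted to normalized luminescence (CellTiter-Glo) of KB-V1 cells treated for 72 h at 37 degrees C in phenol-red-free DMEM containing 10% FBS.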
HT1080 IDH1KD tx: HT-1080 IDH1 knockdown cell toxicity (counter line); HT-1080 IDH1 knockdown viability, ATP luminescence, 48 h; AID 686971; hit rate 2% among 360,000; Potency, µM (highest dose often 46.1 µM), inactives show at the top dose activity, negative = toxicity, most hits filed as cytotoxic;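 note: 0% = DMSO wells and -100% = cell-free medium wells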
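Luminescent ATP read-out (CellTiter-Glo, 10 min at room temperature) after 48 h compound exposure at 37 °C gave viability of IDH1-knockdown HT-1080 cells. Activity was normalised to DMSO and cell-free wells, then fitted as concentration-response curves.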
Active calls of the source: *; i = inactive; u = inconclusive; x = not tested or not shown; [ ] = another dose, or the depositor's remark. Calls come from the whole dose curve; as a rule, active = well fitted curve in the direction sought with a large enough effect; inconclusive = small, poorly fitted or top-dose-only effect, or another doubt; inactive = no such curve, though single readings can be large; an effect the other way counts as inactive or inconclusive. Potency is the fitted concentration of half-maximal effect.

SMILES	MCF10A rereplic	KB-3-1 tox	SW480 rerep	HT1080NT lethal	KB-V1 cytotox	HT1080 IDH1KD tx
COc1ccc(N(C(=O)c2cnccn2)C(C(=O)NC2CCCCC2)c2ccc(Cl)cc2)cc1 (stereo not given)	2%	i	-1%	0%	i	1%
NC(=O)C1CCN(C(=O)c2ccc(Cl)c(S(=O)(=O)N3CCc4ccccc43)c2)CC1	x	i	x	-1%	u	-1%
CCOC(=O)c1[nH]c2ccccc2c1NC(=O)c1ccc(S(=O)(=O)N2CCCCC2)cc1	23µM*	i	6%	-15%	i	-13%
Cc1cccc(N2CC(C)Cn3c2nc2c3c(=O)n(CC(=O)O)c(=O)n2C)c1 (stereo not given)	x	i	x	x	i	x
CCCCNC(=O)CCCn1c(=O)c2ccccc2n(CC(=O)Nc2ccccc2OCC)c1=O	x	i	x	x	i	x
CCCCC(=O)NC(c1ccc([N+](=O)[O-])cc1)c1c(O)ccc2ccccc12 (stereo not given)	u	u	u	16µM*	16µM*	u
COc1ccc(-c2nc3ccc(NC(=O)COC(C)=O)cc3c(=O)n2Cc2ccccc2)cc1COc1ccc(NC(C)=O)cc1	x	x	x	-13%	x	-7%
CCOC(=O)C1=C(c2ccccc2)OC(N)=C(C#N)C1c1cccs1 (stereo not given)	-3%	i	-7%	-2%	u	u
COc1ccc(/C=C/c2c(-c3ccc(OC)cc3)oc(=O)c3cc(OC)c(OC)cc23)cc1	3%	i	7%	-3%	i	10%
COc1ccc(CN(CCc2ccccc2)Cc2ccccc2)cc1OC	u	i	-19%	-13%	i	-17%
CC1CCN(c2ccc3c(c2)S(=O)(=O)c2ccccc2C3=O)CC1	18µM*	i	23µM*	-6%	i	-7%
O=C(NCc1ccccc1)C(c1ccc(F)cc1)N(Cc1cccs1)C(=O)c1cnccn1 (stereo not given)	3%	i	3%	-15%	i	2%
CCCCOc1ccccc1NC(=O)Cn1c(-c2cncs2)nc2ccccc21	x	i	x	x	i	x
CC(C)OCCCNC(=O)c1c2c(nc3ccccc13)C(=O)N(C1CCCCC1)C2	x	i	x	x	i	x
O=C(NCc1noc2ccccc12)Nc1ccc(F)cc1F	x	i	x	x	u	x
CCOc1ccccc1NC(=O)CCCc1nc2ccccc2c(=O)[nH]1	28%	i	6%	1%	18µM*	u
CCOc1ccc(Nc2nc(N)nc(CN3CCN(c4ccccc4F)CC3)n2)cc1	u	i	18%	-1%	u	-16%
CN(C(=O)CSc1nnc(-c2ccc(Cl)cc2)n1CC1CCCO1)C1CCS(=O)(=O)C1 (stereo not given)	1%	i	-6%	9%	i	17%
CC(NC(=O)CC(c1ccccc1)c1cc(Cl)ccc1O)c1ccccc1 (stereo not given)	u	u	14%	-15%	21µM*	u
CCN(CC)C(=O)Cn1ncc2c([nH]c3ccccc32)c1=O	x	i	x	x	i	x
CCOc1ccc(CCNC(=O)c2cc3c(s2)-c2ccccc2OC3)cc1OCC	x	i	x	x	u	x
O=C(O)c1ccccc1C(=O)NNc1ccc(Cl)cc1	4.6µM*	i	14%	-25%	i	u
O=C(CSCc1ccc(Br)cc1)Nc1ccc(S(=O)(=O)N2CCOCC2)cc1	-4%	i	-3%	-24%	21µM*	-22%
O=C(OCC(=O)N1CCCCCC1)c1ccc([N+](=O)[O-])cc1Cl	0.82µM*	i	-16%	-1%	i	12%
CCC(=O)NC(c1ccc([N+](=O)[O-])cc1)c1c(O)ccc2ccccc12 (stereo not given)	u	i	0%	u	i	u
SMILES	MCF10A rereplic	KB-3-1 tox	SW480 rerep	HT1080NT lethal	KB-V1 cytotox	HT1080 IDH1KD tx
CCOC(=O)c1c(/N=C/N(C)C)sc(C(=O)OC)c1C	2%	i	-4%	-12%	i	6%[9.24 µM]
O=C(Nc1ccc(F)c(Cl)c1)C1Cc2c(-c3ccco3)ccnc2O1 (stereo not given)	x	u	x	-18%	21µM*	-19%
CC(C)C1=CC2=CC[C@@H]3[C@](C)(CCC[C@@]3(C)C(=O)O)[C@H]2CC1	2%	x	-10%	x	x	x
O=C(Nc1ccc(O)cc1)c1ccc(NC(=O)c2cccs2)cc1	18µM*	18µM*	-10%	9.2µM*	i	23µM*
CNc1nc2c(c(=O)[nH]c(=O)n2C)n1CCCc1ccccc1	u	i	-1%	11%	i	7%
COc1ccc(/C=C2\SC(=O)N(CC(=O)Nc3ccc(F)cc3)C2=O)cc1O	26µM*	i	-13%	-1%	i	-23%
CC(C)C(=O)NC(c1ccccc1)c1cc([N+](=O)[O-])c2cccnc2c1O (stereo not given)	u	u	u	u	u	16µM*
O=C(Nc1nnc(SCc2ccc(F)cc2)s1)c1ccccn1	u	u	13µM*	u	u	u
Cc1c(O)ccc2cc(S(=O)(=O)c3ccccc3)c(=O)oc12	4.1µM*	i	1.8µM*	u	i	-6%
CC(Sc1nc(N)cc(=O)[nH]1)C(=O)Nc1ccc(N2CCOCC2)cc1 (stereo not given)	x	i	x	12%	i	6%
Cn1c(=O)[nH]c(=O)c2c1nc(Br)n2C/C=N/Nc1ccccc1	u	16µM*	10%	3.7µM*	i	5.8µM*
CNc1nc2c(-c3ccc(Cl)cc3)nnn2c2ccccc12	u	i	6%	3%	i	-1%
COc1ccc(-c2cc(C(F)F)n3ncc(C(=O)N4CCSCC4)c3n2)cc1	u	i	5.2µM*	-5%	i	-11%
COc1ccc2sc(-c3ccc(N(C)C)cc3)c(C#CCCO)c2c1	u	u	4.1µM*	16µM*	u	u
O=C(NCCCN1CCCC1)c1cc(Sc2ccc(F)cc2)nc2ccccc12	u	i	u	21µM*	u	26µM*
CC(=O)NC(c1ccccc1)c1cc([N+](=O)[O-])c2cccnc2c1O (stereo not given)	u	u	0%	u	u	13µM*
COc1c(Cl)cc(Cl)cc1/C=C/C(=O)c1ccc(NC(=O)c2cccs2)cc1	3.7µM*	u	6.5µM*	21µM*	18µM*	u
COc1ccc(CC(=O)NNC2=Nc3cccc4cccc2c34)cc1OC	4%	i	u	9%	i	5%
OC(COc1ccc(CNCCc2ccc(C(F)(F)F)cc2)cc1)CN1CCCCC1 (stereo not given)	u	u	u	23µM*	u	23µM*
COc1ccc(NC(=O)/C(C#N)=C\C=C\c2ccco2)cc1	12µM*	7.3µM*	x	u	10µM*	21µM*
CCOC(=O)c1c(C)oc2nc(C)nc(NCCc3ccc(C)cc3)c12	x	i	x	x	i	x
